{"source": "PubChem BioAssay (Tox21)", "note": "A number with no mark means an inactive call. Records with an inconclusive call do not appear. Active and inactive are the calls of the source. The call rests on the fitted dose curve; in most records, active means well fitted curve in the direction sought with a large enough effect in the repeat runs; inconclusive means weak or mixed curves; inactive means no such curve, though single readings can be large; an effect the other way counts as inactive or inconclusive. Potency means the concentration at half of the fitted maximal effect.", "data": [{"experiment": "qHTS assay to identify small molecule HDAC inhibitors (AID 1259364); further: nearly all actives have a fitted effect of over 45% in size", "conditions": "HCT-116 HDAC-Glo I/II luminescence, 2 h; series mostly up to 92.4 µM; activity change, negative = inhibition: at the top concentration", "procedure,_shortened": "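After a 2 hr compound incubation (37C, 5% CO2), HCT-116 cells seeded at 1,500/well the day before received HDAC-Glo reagent; signal read as luminescence after 30 min at room temperature.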", "values": [{"smiles": "CCN(Cc1cccc(S(=O)(=O)O)c1)c1ccc(C(=C2C=CC(=[N+](CC)Cc3cccc(S(=O)(=O)O)c3)C=C2)c2ccc(O)cc2S(=O)(=O)[O-])cc1", "Potency": "3.71 µM (active)"}]}, {"experiment": "qHTS assay to identify small molecule HDAC inhibitors - cell viability counter screen (AID 1259365); further: nearly all actives have a fitted effect of over 50% in size; on activity change, negative = cytotoxicity: on the % scale 0 is the no-effect control and ±100 the full control effect", "conditions": "HCT-116 viability, CellTiter-Glo ATP luminescence, 2 h; series mostly up to 92.4 µM; activity change, negative = cytotoxicity: at the top concentration", "procedure,_shortened": "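Viability readout: CellTiter-Glo luminescence. Wild-type HCT-116 cells, 2hr compound treatment following overnight attachment at 37 C.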", "values": [{"smiles": "COC(=O)CC(C(C)=O)C(=O)OC", "note": "(centres undefined)", "activity change, negative = cytotoxicity": "-0.204%"}, {"smiles": "CC(C)(O)CCc1ccccc1", "activity change, negative = cytotoxicity": "4.33%"}, {"smiles": "C=C(C)c1ccccc1", "activity change, negative = cytotoxicity": "2.14%"}, {"smiles": "Cc1cccc2sc(N)nc12", "activity change, negative = cytotoxicity": "10.1%"}, {"smiles": "Nc1cccc2c(N)cccc12", "activity change, negative = cytotoxicity": "-7.25%"}, {"smiles": "CC(=O)Oc1cccc(O)c1", "activity change, negative = cytotoxicity": "2.57% [at 42.5 µM]"}, {"smiles": "CCCOC(=O)c1c(Cl)c(Cl)c(Cl)c(Cl)c1C(=O)OCCC", "activity change, negative = cytotoxicity": "-11.1%"}, {"smiles": "CCc1ccc(C)cc1", "activity change, negative = cytotoxicity": "-0.0086%"}, {"smiles": "COC(OC)OC", "activity change, negative = cytotoxicity": "-1.27%"}, {"smiles": "CCCCCCCCCCCCCOS(=O)(=O)O", "activity change, negative = cytotoxicity": "-15.1%"}, {"smiles": "Nc1ccc(F)cc1", "activity change, negative = cytotoxicity": "0.544%"}, {"smiles": "CCCCCCCCCCCCCCCCCC(=O)OCC(CC)CCCC", "note": "(centres undefined)", "activity change, negative = cytotoxicity": "1.54%"}, {"smiles": "CC(=O)OCCC(C)CC(C)(C)C", "note": "(centres undefined)", "activity change, negative = cytotoxicity": "0.523%"}, {"smiles": "CCCCCc1ccco1", "activity change, negative = cytotoxicity": "0.189% [at 42.5 µM]"}, {"smiles": "CC(C)(O)c1coc(S(=O)(=O)NC(=O)Nc2c3c(cc4c2CCC4)CCC3)c1", "activity change, negative = cytotoxicity": "-7.56%"}, {"smiles": "Cc1ccc(N(CC2=NCCN2)c2cccc(O)c2)cc1", "activity change, negative = cytotoxicity": "-0.86% [at 42.5 µM]"}, {"smiles": "CC(=O)C(C)=O", "activity change, negative = cytotoxicity": "-0.414%"}, {"smiles": "CC(C)N(C)C", "activity change, negative = cytotoxicity": "0.376%"}, {"smiles": "CCC(=O)OCc1ccc(OC)cc1", "activity change, negative = cytotoxicity": "2.49%"}, {"smiles": "C[C@@H]1[C@H](O)[C@@H](C)/C=C/C=C\\C=C\\C=C\\C=C\\C=C\\C=C\\[C@H](O[C@@H]2O[C@H](C)[C@@H](O)[C@H](N)[C@@H]2O)C[C@@H]2O[C@](O)(C[C@@H](O)C[C@@H](O)[C@H](O)CC[C@@H](O)C[C@@H](O)CC(=O)O[C@H]1C)C[C@H](O)[C@H]2C(=O)O", "note": "(stereo in doubt)", "activity change, negative = cytotoxicity": "-0.437%"}, {"smiles": "O=C(NC(Cc1cc(=O)[nH]c2ccccc12)C(=O)O)c1ccc(Cl)cc1", "note": "(centres undefined)", "activity change, negative = cytotoxicity": "2.6% [at 42.5 µM]"}, {"smiles": "O=C(O)c1ccc(O)cc1O", "activity change, negative = cytotoxicity": "2.23%"}, {"smiles": "CN1C(CSCC(F)(F)F)Nc2cc(Cl)c(S(N)(=O)=O)cc2S1(=O)=O", "note": "(centres undefined)", "activity change, negative = cytotoxicity": "0.79% [at 42.5 µM]"}, {"smiles": "CCCCOC(=O)CCCCC(=O)OCCCC", "activity change, negative = cytotoxicity": "1.48%"}, {"smiles": "O=C(Nc1ccc(C(=O)O)c(O)c1)c1ccccc1", "activity change, negative = cytotoxicity": "-0.987% [at 42.5 µM]"}, {"smiles": "Cc1ccc(N(CCO)CCO)cc1", "activity change, negative = cytotoxicity": "-0.293%"}, {"smiles": "CC(=O)NCCO", "activity change, negative = cytotoxicity": "4.23%"}, {"smiles": "Cc1c(C2(c3cc(Br)c(O)c(Br)c3C)OS(=O)(=O)c3ccccc32)cc(Br)c(O)c1Br", "Potency": "4.2 µM (active)"}, {"smiles": "C=Cc1ccc(OC(C)=O)cc1", "activity change, negative = cytotoxicity": "8.04%"}, {"smiles": "Cc1ccc2c(c1)CCCN2", "activity change, negative = cytotoxicity": "-10.4%"}, {"smiles": "CNCc1ccc(NC(=O)c2c[nH]c3c2C(=O)CCC3)cc1", "activity change, negative = cytotoxicity": "2.83%"}, {"smiles": "CC(C)COC(=O)c1ccc(O)cc1", "activity change, negative = cytotoxicity": "-2.73%"}, {"smiles": "CSSc1ccoc1C", "activity change, negative = cytotoxicity": "3.93%"}, {"smiles": "Cc1ccc(Cl)cc1N", "activity change, negative = cytotoxicity": "-1.96%"}, {"smiles": "C[C@@H]1C[C@H]2[C@@H]3CCC4=CC(=O)C=C[C@]4(C)[C@@]3(F)[C@@H](O)C[C@]2(C)[C@@]1(O)C(=O)COP(=O)(O)O", "activity change, negative = cytotoxicity": "2.59%"}, {"smiles": "Cc1ccc2c(c1[N+](=O)[O-])C(=O)c1ccccc1C2=O", "activity change, negative = cytotoxicity": "2.03% [at 42.5 µM]"}, {"smiles": "CC(C)(C(=O)c1cccnc1)c1cccnc1", "activity change, negative = cytotoxicity": "0.238% [at 42.5 µM]"}, {"smiles": "CCN(Cc1cccc(S(=O)(=O)O)c1)c1ccc(C(=C2C=CC(=[N+](CC)Cc3cccc(S(=O)(=O)O)c3)C=C2)c2ccc(O)cc2S(=O)(=O)[O-])cc1", "Potency": "9.32 µM (active)"}]}]}
